Holding throughout (assay): protein-binding microarray (PBM); PBM: ~300 nM protein, 6 mM HEPES pH 7.8, 80 mM KCl, 0.5 mM EDTA, 0.5 mM EGTA, 6% glycerol, 35 ng/ul poly-dIdC, 1% milk, 1 h, room temperature; Ap Aiptasia and Nv Nematostella (sea anemones) / Co Capsaspora / Aq Amphimedon (sponge) / Dm Drosophila / Hu human; RHD is the Rel homology domain; high values mean tight binding
Common to all, as to conditions: dsDNA, one strand shown

The target of assay [1] is T1, GST-Ap-NF-kB RHD (Exaiptasia pallida (Aiptasia), UniProt A0A913YAJ5 2-422).
T1 sequence: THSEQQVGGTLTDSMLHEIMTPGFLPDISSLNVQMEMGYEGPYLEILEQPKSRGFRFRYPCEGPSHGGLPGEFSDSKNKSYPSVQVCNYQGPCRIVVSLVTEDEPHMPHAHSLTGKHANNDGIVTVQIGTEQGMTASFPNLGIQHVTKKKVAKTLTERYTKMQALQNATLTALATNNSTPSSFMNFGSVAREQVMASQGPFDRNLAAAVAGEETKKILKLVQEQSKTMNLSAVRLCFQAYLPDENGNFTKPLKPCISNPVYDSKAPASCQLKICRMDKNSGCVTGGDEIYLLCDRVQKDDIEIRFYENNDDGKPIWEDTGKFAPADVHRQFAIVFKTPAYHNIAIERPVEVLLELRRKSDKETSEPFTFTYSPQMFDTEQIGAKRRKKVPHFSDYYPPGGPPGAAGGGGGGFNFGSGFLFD

For assay [2], the target named is T2, GST-Nv-NF-kB (Cys allele) (Nematostella vectensis, UniProt E5G601 2-411).
T2 sequence: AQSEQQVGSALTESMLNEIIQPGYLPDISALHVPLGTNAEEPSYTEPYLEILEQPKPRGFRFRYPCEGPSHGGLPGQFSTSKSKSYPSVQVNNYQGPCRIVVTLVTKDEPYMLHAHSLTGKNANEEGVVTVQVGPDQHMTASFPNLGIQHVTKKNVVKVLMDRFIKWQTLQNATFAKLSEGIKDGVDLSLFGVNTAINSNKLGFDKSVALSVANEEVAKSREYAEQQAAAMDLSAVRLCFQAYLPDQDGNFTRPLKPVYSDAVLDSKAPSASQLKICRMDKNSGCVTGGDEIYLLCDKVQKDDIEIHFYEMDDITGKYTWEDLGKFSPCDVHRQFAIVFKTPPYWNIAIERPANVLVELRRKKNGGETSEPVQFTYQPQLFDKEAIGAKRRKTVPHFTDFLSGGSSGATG

Assay [3] addresses T3, GST-Nv-NF-kB (Ser allele) (Nematostella vectensis, UniProt A7UNT2 2-411).
T3 sequence: T2 sequence with Q21R, C66S, S207N, E215Q, V217A, E225K, A268E, D399E

In assay [4] the target is T4, GST-Co-NF-kB (Capsaspora owczarzaki, UniProt F1ARL5 200-546).
T4 sequence: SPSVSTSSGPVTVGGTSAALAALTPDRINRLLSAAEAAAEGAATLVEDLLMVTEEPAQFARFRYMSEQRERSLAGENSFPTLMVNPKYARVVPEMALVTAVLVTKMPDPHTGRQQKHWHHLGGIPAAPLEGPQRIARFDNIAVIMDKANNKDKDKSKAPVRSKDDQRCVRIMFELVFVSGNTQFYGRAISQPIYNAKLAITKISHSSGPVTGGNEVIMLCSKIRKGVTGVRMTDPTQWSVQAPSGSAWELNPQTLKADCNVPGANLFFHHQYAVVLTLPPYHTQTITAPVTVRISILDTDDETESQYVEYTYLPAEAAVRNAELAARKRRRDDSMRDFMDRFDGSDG

Assay [5] addresses T5, GST-Dm-Relish (Drosophila melanogaster, UniProt Q94527 99-473).
T5 sequence: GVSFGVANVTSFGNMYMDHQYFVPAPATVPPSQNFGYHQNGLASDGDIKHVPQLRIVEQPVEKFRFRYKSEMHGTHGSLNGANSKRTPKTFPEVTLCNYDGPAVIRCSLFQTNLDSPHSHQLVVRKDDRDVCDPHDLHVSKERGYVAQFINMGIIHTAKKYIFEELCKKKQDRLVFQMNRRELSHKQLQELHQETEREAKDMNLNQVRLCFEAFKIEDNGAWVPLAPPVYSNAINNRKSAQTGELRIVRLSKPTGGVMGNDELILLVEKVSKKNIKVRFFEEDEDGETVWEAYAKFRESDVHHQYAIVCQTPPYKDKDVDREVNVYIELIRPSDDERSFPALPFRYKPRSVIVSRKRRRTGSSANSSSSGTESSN

For assay [6], the target named is T6, GST-Aq-NF-kB (Amphimedon queenslandica, UniProt A9Y5G7 2-389).
T6 sequence: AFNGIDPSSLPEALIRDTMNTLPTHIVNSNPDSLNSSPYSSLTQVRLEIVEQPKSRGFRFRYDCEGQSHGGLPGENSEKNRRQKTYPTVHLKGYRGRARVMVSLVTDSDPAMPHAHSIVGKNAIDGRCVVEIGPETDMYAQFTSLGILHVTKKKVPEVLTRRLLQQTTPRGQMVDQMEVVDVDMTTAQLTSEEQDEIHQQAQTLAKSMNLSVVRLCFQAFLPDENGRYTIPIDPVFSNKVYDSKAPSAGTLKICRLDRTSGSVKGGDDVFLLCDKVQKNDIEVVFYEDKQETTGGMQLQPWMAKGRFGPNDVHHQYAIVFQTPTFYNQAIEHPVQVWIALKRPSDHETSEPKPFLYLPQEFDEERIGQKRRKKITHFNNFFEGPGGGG

Assay [7] concerns the target GST-Hu-p50 (Homo sapiens, UniProt P19838 7-356).

Positions count from the first letter of the chain named.

Sequence of GST-Hu-p50 (P19838 7-356): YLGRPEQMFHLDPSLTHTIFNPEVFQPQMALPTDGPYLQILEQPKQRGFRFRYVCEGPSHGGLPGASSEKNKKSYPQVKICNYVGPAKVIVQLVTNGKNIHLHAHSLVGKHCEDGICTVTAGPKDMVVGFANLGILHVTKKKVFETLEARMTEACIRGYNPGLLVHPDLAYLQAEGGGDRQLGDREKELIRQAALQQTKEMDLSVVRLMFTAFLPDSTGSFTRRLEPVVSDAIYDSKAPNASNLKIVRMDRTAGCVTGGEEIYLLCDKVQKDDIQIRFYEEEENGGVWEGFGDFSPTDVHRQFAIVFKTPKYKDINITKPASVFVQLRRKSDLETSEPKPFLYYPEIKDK

“CCGATTAACATCAGGGTAAACCCTGATGTTAATCGGGTCTTGATTCGCTTGACGCTGCTG”: the binding signal in assay [1] stood at 3.1 z-score; in assay [2], 4.05 z-score; in assay [3] it was 2.62 z-score; in assay [4], 2.45 z-score; in assay [5], 5.92 z-score; in assay [6] it was 6.52 z-score. The sequence further had a binding signal in assay [7] of 2.7 z-score.
For “CCGATTAACATCACGGGGGGTACTGATGTTAATCGGGTCTTGATTCGCTTGACGCTGCTG”, the binding signal amounted to 5.05 z-score in assay [1]; 3.22 z-score in assay [2]; 3.15 z-score in assay [3]; 4.54 z-score in assay [4]; 3.63 z-score in assay [5]; 3.58 z-score in assay [6]. In assay [7], this sequence gave a binding signal of 3.25 z-score.
For “CCGATTAACATCACTATTTCCCCTGATGTTAATCGGGTCTTGATTCGCTTGACGCTGCTG”, the binding signal came to 6.35 z-score in assay [1]; 7.42 z-score in assay [2]; 9.8 z-score in assay [3]; 8.77 z-score in assay [4]; 3.62 z-score in assay [5]; 4.85 z-score in assay [6]. In addition, in assay [7], the binding signal was 6.08 z-score.
In the case of “CCGATTAACATCAGGGGGGAAGATGATGTTAATCGGGTCTTGATTCGCTTGACGCTGCTG”, the binding signal in assay [1] stood at 4.86 z-score; in assay [2], 5.5 z-score; in assay [3] it was 5.9 z-score; in assay [4], 7.62 z-score; in assay [5], 3.64 z-score; in assay [6] it was 4.85 z-score. The sequence also had a binding signal in assay [7] of 4.98 z-score.
For the sequence “CCGATTAACATCAAAACTCCCCTTGATGTTAATCGGGTCTTGATTCGCTTGACGCTGCTG”, the binding signal in assay [1] amounted to 8.31 z-score; in assay [2] it was 7.73 z-score; in assay [3], 8.37 z-score; in assay [4], 4.59 z-score; in assay [5], 7.49 z-score; in assay [6], 7.22 z-score. In assay [7], this sequence came in with a binding signal of 6.44 z-score.
Consider “CCGATTAACATCAGAAATCCCCCTGATGTTAATCGGGTCTTGATTCGCTTGACGCTGCTG”, for which the binding signal was 11.2 z-score in assay [1]; 10.5 z-score in assay [2]; 10.8 z-score in assay [3]; 6.78 z-score in assay [4]; 9.63 z-score in assay [5]; 8.32 z-score in assay [6]. This sequence also displayed a binding signal in assay [7] of 7.68 z-score.
Take “CCGATTAACATCAACGAAACCCCTGATGTTAATCGGGTCTTGATTCGCTTGACGCTGCTG”: the binding signal was determined as 3.65 z-score in assay [1]; 2.45 z-score in assay [2]; 2.84 z-score in assay [3]; 1.39 z-score in assay [4]; 4.41 z-score in assay [5]; 2.77 z-score in assay [6]. This sequence also displayed a binding signal in assay [7] of 3.87 z-score.
Consider “CCGATTAACATCAATTTTCCCCCTGATGTTAATCGGGTCTTGATTCGCTTGACGCTGCTG”, for which the binding signal in assay [1] was found to be 7.68 z-score; in assay [2], 8.57 z-score; in assay [3], 11.2 z-score; in assay [4], 12 z-score; in assay [5] it was 4.81 z-score; in assay [6], 6.79 z-score. Also, the binding signal in assay [7] is 7.47 z-score.
“CCGATTAACATCAGCAATCCCCCTGATGTTAATCGGGTCTTGATTCGCTTGACGCTGCTG”: the binding signal in assay [1] was 7.85 z-score; in assay [2], 6.26 z-score; in assay [3] it was 6.95 z-score; in assay [4], 4.31 z-score; in assay [5], 5.79 z-score; in assay [6], 5.16 z-score. The same sequence gave a binding signal in assay [7] of 6.73 z-score.
As to “CCGATTAACATCAAAGATTCCCCTGATGTTAATCGGGTCTTGATTCGCTTGACGCTGCTG”, the binding signal was found to be 8.13 z-score in assay [1]; 10.5 z-score in assay [2]; 11.7 z-score in assay [3]; 8.45 z-score in assay [4]; 7.42 z-score in assay [5]; 7.27 z-score in assay [6]. In assay [7], this sequence registered a binding signal of 6.66 z-score.
As to “CCGATTAACATCAACTTCCCCCCTGATGTTAATCGGGTCTTGATTCGCTTGACGCTGCTG”, the binding signal in assay [1] turned out to be 7.03 z-score; in assay [2], 6.37 z-score; in assay [3] it was 6.34 z-score; in assay [4] it was 9.16 z-score; in assay [5], 7.29 z-score; in assay [6], 6.32 z-score. Moreover, in assay [7], the binding signal came out at 5.76 z-score.
Consider “CCGATTAACATCACCCCATCCCCTGATGTTAATCGGGTCTTGATTCGCTTGACGCTGCTG”, for which the binding signal in assay [1] was found to be 4.19 z-score; in assay [2] it was 2.64 z-score; in assay [3], 4.17 z-score; in assay [4] it was 2.99 z-score; in assay [5] it was 2.37 z-score; in assay [6] it was 3.17 z-score. The sequence also yielded a binding signal in assay [7] of 3.3 z-score.

Source of the values: publication PMC5700166.
